{
  "source": "PubChem BioAssay",
  "note": "Entries with a potency or affinity are not part of this list. Active and inactive are the calls of the source.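 The calls were made as follows: active = signal drop whose fitted half-maximal concentration is at most twice the top valid dose, in every test run; inconclusive = mixed calls across runs, poor fit, or flat 30 to 70% inhibition; inactive = wrong direction, flat within 30%, or potency beyond limit.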",
  "data": [
    {"experiment": "RMG-1 ovarian cancer cell viability loss – cherry-pick, dose response (AID 687029);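 also: cells exposed to compound for 96 hours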", "conditions": "RMG-1 viability, CellTiterGlo ATP luminescence, 96 h; series mostly up to 35 µM", "values": [
      {"smiles": "COc1ccc2c3c([nH]c2c1)[C@H](CO)N(C(=O)Nc1cccc(F)c1)CC31CCN(S(=O)(=O)c2cccc(C)c2)CC1", "outcome": "inactive"},
      {"smiles": "COc1ccc(-c2ccc3c(c2)[C@@H]2[C@@H](CCN2S(=O)(=O)c2ccc(OC)cc2)[C@@H](CO)N3C)cc1", "outcome": "inactive"},
      {"smiles": "C[C@@H]1CN([C@H](C)CO)C(=O)c2cc(NC(=O)Nc3ccccc3)ccc2O[C@@H](C)CCCCO[C@@H]1CN(C)CC1CCCCC1", "outcome": "inactive"},
      {"smiles": "C[C@@H]1CN([C@H](C)CO)C(=O)CCCn2cc(nn2)CO[C@H]1CN(C)C(=O)Nc1ccc(-c2cccs2)cc1", "outcome": "inactive"},
      {"smiles": "C[C@H](CO)N1C[C@H](C)[C@H](CN(C)S(=O)(=O)c2ccc(Cl)cc2)OCCCC[C@H](C)Oc2ccc(NS(=O)(=O)c3ccc(Cl)cc3)cc2C1=O", "outcome": "inactive"},
      {"smiles": "C[C@H]1CCCCO[C@H](CN(C)Cc2ccc(C(F)(F)F)cc2)[C@@H](C)CN([C@@H](C)CO)C(=O)c2cc(NS(=O)(=O)c3ccc(F)cc3)ccc2O1", "outcome": "inactive"},
      {"smiles": "Cc1cccc(S(=O)(=O)N2CC[C@@H]3[C@H](CO)N(C)c4ccc(-c5ccc(C#N)cc5)cc4[C@@H]32)c1", "outcome": "inactive"},
      {"smiles": "C[C@@H]1CCCCO[C@@H](CN(C)C(=O)c2ccccc2)[C@H](C)CN([C@H](C)CO)C(=O)c2cc(NC(=O)Nc3ccc(C(F)(F)F)cc3)ccc2O1", "outcome": "inactive"},
      {"smiles": "C[C@H]1CN([C@@H](C)CO)S(=O)(=O)c2ccc(C#Cc3ccc(F)cc3)cc2O[C@@H]1CN(C)C(=O)NC1CCCCC1", "outcome": "inactive"},
      {"smiles": "C[C@@H]1CCCCO[C@H](CN(C)Cc2ccccc2)[C@@H](C)CN([C@@H](C)CO)C(=O)c2cc(NC(=O)Nc3ccc(C(F)(F)F)cc3)ccc2O1", "outcome": "inactive"},
      {"smiles": "O=C(Nc1ccc(C(F)(F)F)cc1)Nc1ccc2c(c1)[C@@H]1C[C@H](CC(=O)N3CCc4ccccc4C3)O[C@H](CO)[C@@H]1O2", "outcome": "inactive"},
      {"smiles": "CC(C)NC(=O)N(C)C[C@H]1OCCCC[C@@H](C)Oc2ccc(NC(=O)Nc3ccc(C(F)(F)F)cc3)cc2C(=O)N([C@@H](C)CO)C[C@H]1C", "outcome": "inactive"},
      {"smiles": "COc1cccc(C#Cc2ccc3c(c2)O[C@@H](CN(C)C(=O)c2ccccn2)[C@H](C)CN([C@@H](C)CO)S3(=O)=O)c1", "outcome": "inactive"},
      {"smiles": "C[C@@H]1CCCCO[C@@H](CN(C)C(=O)Nc2ccc(C(F)(F)F)cc2)[C@H](C)CN([C@H](C)CO)C(=O)c2cc(NS(=O)(=O)c3ccc(Cl)cc3)ccc2O1", "outcome": "inactive"},
      {"smiles": "C[C@@H]1CCCCO[C@@H](CN(C)S(=O)(=O)c2ccc(F)cc2)[C@H](C)CN([C@H](C)CO)C(=O)c2cc(NS(=O)(=O)c3ccc(Cl)cc3)ccc2O1", "outcome": "inactive"},
      {"smiles": "CC(C)CC1NC(=S)N(Cc2ccccc2)C1=O", "note": "(centres undefined)", "outcome": "inactive"},
      {"smiles": "CC(C)CC#Cc1ccc2c(c1)O[C@H](CN(C)S(=O)(=O)c1ccc(F)cc1)[C@@H](C)CN([C@@H](C)CO)S2(=O)=O", "outcome": "inactive"},
      {"smiles": "C[C@@H]1CCCCO[C@H](CN(C)CC2CCCCC2)[C@H](C)CN([C@@H](C)CO)C(=O)c2cc(NC(=O)Nc3ccccc3)ccc2O1", "outcome": "inactive"},
      {"smiles": "C[C@H]1CCCCO[C@H](CN(C)Cc2ccc(C(F)(F)F)cc2)[C@@H](C)CN([C@@H](C)CO)C(=O)c2cc(NS(=O)(=O)c3cccs3)ccc2O1", "outcome": "inactive"},
      {"smiles": "C[C@@H]1CCCCO[C@H](CN(C)C(=O)Nc2ccc(C(F)(F)F)cc2)[C@@H](C)CN([C@@H](C)CO)C(=O)c2cc(NC(=O)Nc3ccc(C(F)(F)F)cc3)ccc2O1", "outcome": "inactive"},
      {"smiles": "COc1cccc(S(=O)(=O)N2CCCCN3[C@@H](CO)[C@@H](c4ccc(C#CCC(C)C)cc4)[C@@H]3C2)c1", "outcome": "inactive"},
      {"smiles": "C[C@H]1CCCCO[C@@H](CN(C)Cc2ccc3c(c2)OCO3)[C@@H](C)CN([C@@H](C)CO)C(=O)c2cc(NC(=O)Nc3ccc(F)cc3)ccc2O1", "outcome": "inactive"},
      {"smiles": "Cc1ccc(S(=O)(=O)Nc2ccc3c(c2)C(=O)N([C@H](C)CO)C[C@@H](C)[C@H](CN(C)Cc2ccc(Cl)c(Cl)c2)OCCCC[C@H](C)O3)cc1", "outcome": "inactive"},
      {"smiles": "C[C@@H]1CN([C@H](C)CO)S(=O)(=O)c2ccc(-c3ccc(C#N)cc3)cc2O[C@@H]1CN(C)Cc1cccc(F)c1", "outcome": "inactive"},
      {"smiles": "C[C@H]1CN([C@@H](C)CO)C(=O)Cc2cc(NC(=O)NC3CCCCC3)ccc2O[C@H]1CN(C)Cc1ccc(-c2ccccc2)cc1", "outcome": "inactive"},
      {"smiles": "O=C(Nc1ccc(F)cc1)N1CC(=O)N2[C@@H](CO)[C@@H](c3ccc(C#Cc4ccc(F)cc4)cc3)[C@@H]2C1", "outcome": "inactive"},
      {"smiles": "Cc1ccc(S(=O)(=O)N(C)C[C@H]2Oc3cc(C#Cc4ccncc4)ccc3S(=O)(=O)N([C@H](C)CO)C[C@H]2C)cc1", "outcome": "inactive"},
      {"smiles": "O=C(Cc1ccccc1)N1CC[C@H]2[C@H](CO)Nc3ccc(C4=CCCCC4)cc3[C@H]21", "outcome": "inactive"},
      {"smiles": "Cc1noc(C)c1S(=O)(=O)Nc1ccc2c(c1)C(=O)N([C@H](C)CO)C[C@@H](C)[C@H](CN(C)C(=O)Nc1ccc(C(F)(F)F)cc1)OCCCC[C@@H](C)O2", "outcome": "inactive"},
      {"smiles": "C[C@@H]1CN([C@H](C)CO)C(=O)c2cc(NC(=O)Cc3ccccc3)ccc2O[C@@H](C)CCCCO[C@@H]1CN(C)Cc1ccc(C(F)(F)F)cc1", "outcome": "inactive"},
      {"smiles": "C[C@H](CO)N1C[C@H](C)[C@@H](CN(C)S(=O)(=O)c2cccc(F)c2)OCc2ccccc2-c2c(n(C)c3ccccc23)C1=O", "outcome": "inactive"},
      {"smiles": "C[C@@H]1CN([C@@H](C)CO)C(=O)Cc2cc(NC(=O)Cc3cn(C)c4ccccc34)ccc2O[C@H]1CN(C)Cc1ccc(Oc2ccccc2)cc1", "outcome": "inactive"},
      {"smiles": "C[C@H]1CCCCO[C@H](CN(C)C(=O)C2CCCCC2)[C@@H](C)CN([C@@H](C)CO)C(=O)c2cc(NS(=O)(=O)c3ccc(Cl)cc3)ccc2O1", "outcome": "inactive"},
      {"smiles": "C[C@@H]1CN([C@H](C)CO)C(=O)c2cc(NC(=O)Nc3ccc(F)cc3)ccc2O[C@@H](C)CCCCO[C@@H]1CN(C)Cc1ccc(Cl)c(Cl)c1", "outcome": "inactive"},
      {"smiles": "C[C@@H]1CN([C@H](C)CO)C(=O)c2cc(NC(=O)Nc3cccc4ccccc34)ccc2O[C@@H]1CN(C)C(=O)Nc1cccc2ccccc12", "outcome": "inactive"},
      {"smiles": "C[C@@H]1CCCCO[C@H](CN(C)Cc2ccc(C(F)(F)F)cc2)[C@H](C)CN([C@H](C)CO)C(=O)c2cc(NC(=O)c3ccccc3)ccc2O1", "outcome": "inactive"},
      {"smiles": "Cc1ccccc1-c1ccc2c(c1)O[C@H](CN(C)C(=O)Nc1ccc(C(F)(F)F)cc1)[C@@H](C)CN([C@H](C)CO)S2(=O)=O", "outcome": "inactive"},
      {"smiles": "COc1ccccc1C#Cc1ccc2c(c1)O[C@@H](CN(C)Cc1cncnc1)[C@H](C)CN([C@H](C)CO)S2(=O)=O", "outcome": "inactive"},
      {"smiles": "C[C@@H]1CN([C@H](C)CO)S(=O)(=O)c2ccc(C#CC3CCCC3)cc2O[C@H]1CN(C)Cc1cccnc1", "outcome": "inactive"}
    ]}
  ]
}
